Experimental data: PubChem BioAssay (EPA / NIEHS)
Active and inactive are the calls of the source. How the source made its calls: active means hit-call score of the fitted dose curve at least 0.9, where 1 is the maximum; inactive means score below 0.9.

How the values were obtained:
Conditions in all cases: mRNA level, 48 h; actives raise or lower the signal
[1] = read-out: Apolipoprotein A-V (APOA5) gene, APOA5 (gene 116519); assay: LTEA_HepaRG_APOA5: Life Technologies and Expression Analysis (LTEA) Assay for Apolipoprotein A-V (APOA5) gene using HepaRG (AID 2283474)
Summary of the method: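 Readout is APOA5 transcript level by qRT-PCR on Fluidigm dynamic arrays, normalized to three housekeeping genes. HepaRG cultures received chemicals for 48 h at up to 100 uM (half-log steps, 0.5% DMSO), with gain or loss scored relative to DMSO.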

[2] = read-out: Apoptosis regulator Bcl-2 (Homo sapiens) (UniProt P10415); assay: LTEA_HepaRG_BCL2: Life Technologies and Expression Analysis (LTEA) Assay for Bcl-2 gene using HepaRG (AID 2283475);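 further: BCL2 transcript by TaqMan qRT-PCR normalised to ACTB GAPDH and POLR2A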
Summary of the method: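 Each chemical was tested in duplicate on HepaRG cultures held in serum-free induction medium for 48 h, highest concentration 100 uM with half-log dilutions. Transcript levels came from multiplexed qRT-PCR, normalised to housekeeping genes; activity was scored in either direction relative to DMSO.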

[3] = read-out: Bcl-2 (BID) gene, BID (gene 637); assay: LTEA_HepaRG_BID: Life Technologies and Expression Analysis (LTEA) Assay for Bcl-2 (BID) gene using HepaRG (AID 2283476)
Summary of the method: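 Assay used HepaRG hepatic cells treated 48 h in serum-free medium with half-log dilutions from 100 uM. Endpoint: BID mRNA, qRT-PCR, normalized to ACTB/GAPDH/POLR2A.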

Caspase-3 (Homo sapiens) = Caspase-3 (Homo sapiens) (UniProt P42574); assay: LTEA_HepaRG_CASP3: Life Technologies and Expression Analysis (LTEA) Assay for cysteine-aspartic acid protease (CASP3) using HepaRG (AID 2283477)
Summary of the method: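 Read-out is CASP3 mRNA level by TaqMan qRT-PCR in human HepaRG cells after 48 h chemical exposure. Eight half-log concentrations topping at 100 uM were tested in 0.5% DMSO; gain or loss was fitted relative to DMSO.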

[4] = read-out: Cytochrome P450 (CYP24A1), CYP24A1 (gene 1591); assay: LTEA_HepaRG_CYP24A1: Life Technologies and Expression Analysis (LTEA) Assay for Cytochrome P450 (CYP24A1) using HepaRG (AID 2283478)
Summary of the method: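 HepaRG, 48 h chemical exposure, 8-pt half-log CRC from 100 uM, 0.5% DMSO vehicle, duplicates. Endpoint: CYP24A1 mRNA by Fluidigm TaqMan qRT-PCR, normalized ACTB/GAPDH/POLR2A; gain/loss fit vs DMSO.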

[5] = read-out: Cytochrome P450 (CYP1A2), CYP1A2 (gene 1544); assay: LTEA_HepaRG_CYP1A2: Life Technologies and Expression Analysis (LTEA) Assay for Cytochrome P450 (CYP1A2) using HepaRG (AID 2283479)
Summary of the method: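 CYP1A2 transcript induction or loss, quantified by Fluidigm qRT-PCR against three housekeeping genes, was fitted bidirectionally against 0.5% DMSO controls. Human HepaRG cells received eight half-log concentrations from 100 uM over 48 h.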

[6] = read-out: cysteine-aspartic acid protease (CASP8), CASP8 (gene 841); assay: LTEA_HepaRG_CASP8: Life Technologies and Expression Analysis (LTEA) Assay for cysteine-aspartic acid protease (CASP8) using HepaRG (AID 2283480)
Summary of the method: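 qRT-PCR readout of CASP8 mRNA, normalized to three housekeeping genes, after 48 h chemical exposure of HepaRG cells; 8-point half-log series, top 100 uM, 0.5% DMSO vehicle. Bidirectional curve fitting against DMSO baseline.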

[7] = read-out: Cytochrome P450 (CYP2B6), CYP2B6 (gene 1555); assay: LTEA_HepaRG_CYP2B6: Life Technologies and Expression Analysis (LTEA) Assay for Cytochrome P450 (CYP2B6) using HepaRG (AID 2283481)
Experimental: LTEA_HepaRG is a cell based, multiplexed-readout assay that uses HepaRG, a human liver cell line, with measurements taken at 48 hours after chemical dosing on a 96-well plate.LTEA_HepaRG_CYP2B6 is one of 102 assay component(s) measured in the LTEA HepaRG cell culture assay. It is a marker of NR mediated metabolism.Data from the assay component LTEA_HepaRG_CYP2B6 was analyzed into 1 endpoint. This assay endpoint, LTEA_HepaRG_CYP2B6, was analyzed with bidirectional fitting relative to DMSO as the negative control and baseline of activity. Using a type of inducible reporter, measures of mRNA induction for gain or loss-of-signal activity can be used to understand regulation of transcription factor activity. To generalize the intended target to other relatable targets, this assay endpoint is annotated to the cyp intended target family, where the subfamily is xenobiotic metabolism.
A total of 1060 chemcials from the ToxCast library were tested in eight-point concentration-response experiments. Cell culture and cytotoxicity assays were conducted at Thermo Fisher Scientific's Custom Services facility (Madison, WI). […] Fluidigm's 96.96 Dynamic ArrayTM (Fluidigm, Amsterdam, the Netherlands) technology was used for gene expression analyses by quantitative reverse transcription polymerase chain reaction (qRT-PCR, performed by Quintiles/Expression Analysis, Durham, NC)89. […]

[8] = read-out: Cytochrome P450 2C19 (Homo sapiens) (UniProt P33261); assay: LTEA_HepaRG_CYP2C19: Life Technologies and Expression Analysis (LTEA) Assay for CYP2C19 using HepaRG (AID 2283482)
Summary of the method: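 Transcript levels of CYP2C19 were quantified by qRT-PCR after HepaRG cells were treated for 48 hours with test chemicals up to 100 uM (eight half-log concentrations, 0.5% DMSO vehicle). Gain or loss of signal was fitted relative to DMSO.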

CYP2C8 (gene 1558) = assay: LTEA_HepaRG_CYP2C8: Life Technologies and Expression Analysis (LTEA) Assay for CYP2C8 using HepaRG (AID 2283483)
Summary of the method: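 HepaRG (human liver line), 48 h chemical exposure, 8-pt half-log series from 100 uM, 0.5% DMSO vehicle. Readout: CYP2C8 transcript by qRT-PCR, housekeeping-normalized. Bidirectional fit vs DMSO baseline.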

Measured: outcome

Chain of Cytochrome P450 2C19 (Homo sapiens) (P33261 whole entry, looked up): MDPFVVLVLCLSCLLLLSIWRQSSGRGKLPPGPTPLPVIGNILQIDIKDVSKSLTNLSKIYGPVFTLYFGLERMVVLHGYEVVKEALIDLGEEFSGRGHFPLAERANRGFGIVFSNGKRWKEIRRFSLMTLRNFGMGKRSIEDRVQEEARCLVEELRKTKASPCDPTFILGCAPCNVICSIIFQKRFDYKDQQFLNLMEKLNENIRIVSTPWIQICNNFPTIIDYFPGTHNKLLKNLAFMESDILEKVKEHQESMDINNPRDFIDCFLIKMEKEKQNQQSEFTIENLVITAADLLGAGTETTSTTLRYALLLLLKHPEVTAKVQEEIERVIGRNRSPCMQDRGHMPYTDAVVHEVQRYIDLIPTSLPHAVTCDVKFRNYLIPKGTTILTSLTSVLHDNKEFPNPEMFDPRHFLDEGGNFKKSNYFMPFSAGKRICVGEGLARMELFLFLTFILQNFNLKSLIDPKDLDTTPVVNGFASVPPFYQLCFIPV
Chain of Apoptosis regulator Bcl-2 (Homo sapiens) (P10415 whole entry, looked up): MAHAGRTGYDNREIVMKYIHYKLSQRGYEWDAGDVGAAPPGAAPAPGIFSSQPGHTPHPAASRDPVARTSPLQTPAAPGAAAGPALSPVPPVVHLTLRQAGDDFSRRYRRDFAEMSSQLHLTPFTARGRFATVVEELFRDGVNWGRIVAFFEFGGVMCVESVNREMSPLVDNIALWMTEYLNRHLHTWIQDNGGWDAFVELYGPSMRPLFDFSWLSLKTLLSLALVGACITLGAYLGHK
Chain of Caspase-3 (Homo sapiens) (P42574 whole entry, looked up): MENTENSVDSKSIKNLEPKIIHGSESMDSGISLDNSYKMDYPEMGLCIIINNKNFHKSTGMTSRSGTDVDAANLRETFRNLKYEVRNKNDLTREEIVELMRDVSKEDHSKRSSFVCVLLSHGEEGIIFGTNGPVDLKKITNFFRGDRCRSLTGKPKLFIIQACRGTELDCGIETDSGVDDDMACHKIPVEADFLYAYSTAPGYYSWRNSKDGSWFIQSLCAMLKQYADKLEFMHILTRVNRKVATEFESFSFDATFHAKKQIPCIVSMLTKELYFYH

CS(=O)(=O)OCCCCOS(C)(=O)=O
inactive: all assays above
